Compound activity deposited in PubChem by several laboratories.
GALR2 ag: agonists of human galanin receptor 2 (GALR2) | activation, % (test concentration not listed) | 0.48% of 140,000 active | GALR2-expressing cells, agonist activation read-out; in the data active = activation above about 5%, passing the limit was not always enough;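 note: 0% = vehicle buffer wells and 100% = reference agonist at full effect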
Target sequence (O43603 whole entry, looked up): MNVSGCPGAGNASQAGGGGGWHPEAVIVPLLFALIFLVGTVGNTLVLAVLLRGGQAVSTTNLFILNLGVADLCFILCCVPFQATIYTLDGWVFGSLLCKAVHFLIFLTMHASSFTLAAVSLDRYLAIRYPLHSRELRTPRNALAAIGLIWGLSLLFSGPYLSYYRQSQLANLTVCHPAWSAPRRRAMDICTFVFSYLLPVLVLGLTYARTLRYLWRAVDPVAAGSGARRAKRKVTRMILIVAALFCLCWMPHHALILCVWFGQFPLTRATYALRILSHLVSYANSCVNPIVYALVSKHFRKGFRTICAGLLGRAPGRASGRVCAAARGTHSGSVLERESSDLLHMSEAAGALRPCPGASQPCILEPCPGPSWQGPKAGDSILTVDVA
S1P2 blocker: S1P2 (human) receptor antagonism; O95136; cell-based S1P2 antagonist assay, inhibition at 5 uM; inhibition, % at 5 µM; 0.21% of 97,000 active; in the data active = inhibition above about 45%;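 note: CRE beta-lactamase reporter cells expressing human S1P2 stimulated with S1P; 0% = agonist at EC80 alone and 100% = agonist plus reference antagonist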
GALR2 antag: GALR2 (human) receptor antagonism. O43603. GALR2-expressing cells, antagonist mode. inhibition, % at 4 µM. 0.39% of 140,000 active. AID 828; in the data active = inhibition above about 27%;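 note: cells stimulated with galanin 1-16 at roughly its EC80; 0% = agonist challenge control and 100% = basal control without agonist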
Phagocyt inh: blocks phagocytosis by macrophages; J774A.1 macrophage IgG-bead phagocytosis, imaging; inhibition, % at 5 µM; 0.07% of 110,000 active; AID 1029;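 active = inhibition above the mean of the plate negative controls plus 5 SD, cut at about 13% in these data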;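 note: phagocytic index as fraction of beads internalized from green versus red external bead signal; plate controls were DMSO negative control for no effect and cytochalasin-D positive control for full effect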
S1P2 agonist: activates the human S1P2 receptor; O95136; activation, % at 4.5 µM; 0.46% of 97,000 active; S1P2-expressing cell line, agonist reporter read-out; AID 729; in the data active = activation above about 16%;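 note: 0% = vehicle low control and 100% = maximal reference agonist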
Numbers without * were called inactive; nt = no result given; [ ] = dose if it differs, or a comment. Compounds with a hit are over-represented: about 1.3% of the library has one in this group of screens.

SMILES	GALR2 ag	S1P2 blocker	GALR2 antag	Phagocyt inh	S1P2 agonist
COc1ccc(NC(=O)c2cccc(F)c2)cc1Cl	-1	5	7	0	-3
Clc1ccc(C2=Nn3c(nnc3-c3n[nH]c4c3CCC4)SC2)cc1Cl	5.2*	-15	-12	nt	-4
O=c1oc2ccccc2cc1-c1nc2c(s1)CCCC2	17*	-6	17	-1	16*
COc1ccc(C(CC(=O)O)NC(=O)COc2ccc(C)cc2)cc1OC (stereo not given)	-1	nt	7	-4	nt
COc1cc(/C=N/NC(=O)CNc2n[nH]c(=O)[nH]c2=O)ccc1O	0	nt	0	-4	nt
Cc1ccc(N=c2oc3cc(O)ccc3cc2C(N)=O)cc1	42*	-2	-16	1	17*
O=C(CCC(=O)c1ccc(F)cc1)Nc1cc(Cl)cc(Cl)c1	-2	0	-3	nt	-7
C#CCSc1nc(-c2ccccc2)cc(C(F)(F)F)c1C#N	-1	-4	6	0	-2
O=C1c2cccc3c([N+](=O)[O-])ccc(c23)C(=O)N1c1ccc(Cl)cn1	2	71*	18	2	4
CCCCN1C=C(C(=O)OC)C(c2ccccc2C(F)(F)F)C(C(=O)OC)=C1	1	-17	-10	1	19*
Cc1cccc(-n2ncc3c(NC(C)C)ncnc32)c1	-2	nt	27*	-2	nt
Cc1nn(-c2cccc(Cl)c2)c(Cl)c1/C=N/NC(=O)c1cccs1	5.0*	nt	-3	-4	nt
Brc1ccc2[nH]c3c(N4CCc5ccccc5C4)ncnc3c2c1	-2	33	14	0	3
NS(=O)(=O)c1cccc(NC(=O)CSc2nc3ccccc3c(=O)n2CCCN2CCOCC2)c1	0	nt	7	-6	nt
O=C(Nc1ccccc1)c1sc2cc(C(F)(F)F)cnc2c1-c1cccs1	-1	46*	3	nt	-6
Cc1ccc(S(=O)(=O)N2CC3(C)CN(S(=O)(=O)c4ccc(C)cc4)CC(C)(C2)C3O)cc1 (stereo not given)	5.0*	nt	10	0	nt
Nc1nc(Br)c2c(F)cccc2c1-c1ccc(Cl)cc1	13*	-8	7	nt	38*
O=C(CSc1nc2c(c(=O)n1-c1ccc(Cl)cc1)SCC2)N1CCOCC1	-1	-8	-6	-1	21*
Cc1cccc(OCC(=O)NNC(=O)C2CCCCC2C(=O)O)c1 (stereo not given)	-1	nt	6	-6	nt
Cc1cc(C)n2nc(S(=O)(=O)N(C)c3ccccc3)nc2n1	0	-5	2	0	52*
CCOC(=O)c1sc2nc(C3CC3)cc(-c3ccc(OC)cc3)c2c1N	-1	13	-8	-2	4
CC(=O)/C(=C/c1ccc(N(C)C)cc1)C(=O)c1ccccc1	0	nt	10	26*[artifact]	nt
CN(c1ccc(C(=O)Nc2ccccc2C(F)(F)F)cc1)S(C)(=O)=O	2	12	3	54*	2
CCOC(=O)c1cc2ccc(OC)c(OC)c2c(=O)s1	-1	-17	-10	0	109*
O=C(NCc1cccnc1)Nc1cccc(NC(=O)NCc2cccnc2)c1	-1	nt	9	90*	nt
SMILES	GALR2 ag	S1P2 blocker	GALR2 antag	Phagocyt inh	S1P2 agonist
CCCCNc1cc(=O)n(C)c(=O)[nH]1	-1	-4	12	0	38*
O=C1c2cccc3cccc(c23)C(=O)N1c1nccs1	-1	12	-15	1	0
Cc1ccc(-c2nn3c(C)nnc3s2)cc1NC(=O)c1ccc(-c2cccc(Cl)c2)o1	0	0	-23	1	-5
CC(C)Cn1c(N)c(C(=O)COC(=O)c2ccc3ccccc3n2)c(=O)n(C)c1=O	-2	-22	12	nt	22*
CC(C)c1nc2sc3c(NCc4ccco4)ncnc3c2c2c1COC(C)(C)C2	-1	-34	-11	0	20*
NC(=O)CC[C@@H]1NC(=O)[C@@H]2CCCN2C(=O)c2cc([N+](=O)[O-])cc(I)c2NCCC[C@@H](C(N)=O)NC1=O	-1	nt	-6	nt	nt
CCCNC(=O)c1c(N)n(-c2cc(OC)cc(OC)c2)c2nc3ccccc3nc12	14*	nt	-9	2	nt
Cc1ccc(NC(=O)Cc2nn(C)c(=O)c3ccccc23)cc1F	0	67*	21	-2	-3
COc1ccc(C2C=C(C34CC5CC(CC(C5)C3)C4)NC(=S)N2)cc1 (stereo not given)	-1	nt	-4	-5	nt
S=C(NCc1ccccn1)Nc1ccc(Cl)c(Cl)c1	-2	47*	1	-1	-5
CCOC(=O)c1cc(CC)sc1NC(=O)c1cc(OC)c(OC)c(OC)c1	-1	-69	-6	0	16*
Cc1ccc(NC(=O)c2cc(N3C(=O)C=CC3=O)ccc2N2CCOCC2)cc1Cl	3	nt	-3	7	nt
COc1ccc(Cn2c(-c3ccc(Br)cc3)c[n+]3ccccc23)cc1	1	nt	0	3	nt
Cc1nn(-c2ccccc2)c(Cl)c1/C=N/O	-1	nt	3	-3	nt
COc1ccc(C)cc1NC(=O)C(=O)N/N=C(\C)CC(=O)Nc1cccnc1	-1	nt	1	-14	nt
Cc1ccccc1-n1c(SCc2cc(=O)n3ccccc3n2)nc2[nH]ncc2c1=O	0	-45	2	-1	24*
CCOc1cc2c(C#N)c(N3CCNCC3)nc(N)c2c(N)n1	-3	-57	3	0	20*
COC(=O)c1sccc1NC(=O)CN(C)NS(=O)(=O)c1ccc(Cl)cc1	-2	11	10	nt	-4
CCC(=O)c1cc2c(C)cc(=O)oc2c(C)c1O	0	-17	3	0	119*
CCCc1nc2ccccc2c(C(=O)OCC(=O)Nc2cccc(S(=O)(=O)N3CCOCC3)c2)c1CC	-1	-10	9	nt	19*
COC(=O)C1=C(COc2ccc(C=O)cc2OC)NC(=O)NC1c1cc(C)ccc1C (stereo not given)	-2	nt	4	-11	nt
O=C(N/N=C/c1ccc[nH]1)c1ccc(Cl)cc1	0	nt	2	-2	nt
Cc1ccc(NC2=C/C(=N/S(=O)(=O)c3cccs3)c3ccccc3C2=O)cc1	2	nt	3	0	nt
CC(=O)c1cccc(NC(=O)NCc2cccnc2)c1	-1	5	-3	-1	-4
CC1=CC(C)(C)N(C(=O)CSc2nnc(C)s2)c2ccc(C)cc21	-1	-10	2	nt	-2
CCNc1nc(NCC)n2c(SCc3nc4ccccc4c(=O)[nH]3)nnc2n1	-1	-49	4	-1	43*
CCN(CC)c1ncn(Cc2c(Cl)cccc2Cl)c2ncnc1-2	-1	-34	-7	nt	18*
CS(=O)(=O)N(CC(=O)N1CCC(C(N)=O)CC1)c1ccc(Cl)c(C(F)(F)F)c1	-1	-5	-13	-2	1
CCCCCCc1cc2cc(-c3nnc(-c4ccccc4O)o3)c(=O)oc2cc1O	18*	nt	13	0	nt
Cc1ccc(S(=O)(=O)N/N=C/c2cc(Br)c(C)o2)cc1	0	-7	6	0	27*
